Assay outcomes: PubChem, several laboratories
beta cell repl: inducers of beta-cell replication in MIN6 cells | AID 2380 | MIN6 cells proliferation, ATPlite luminescence, 48 h; cells starved in 0.2% serum; 100% = growth in 10% serum | proliferation, % at 10 µM | 330,000 compounds, 0.29% hits;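 active means compounds whose signal lies at least 3.5 SD above the mean of all wells on their plate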;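 further: 0% = DMSO-treated cells in low-serum medium and 100% = 10% serum control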
A3A deaminase: blocks human APOBEC3A ssDNA deamination | P31941 | inhibition, % at 20 µM | recombinant A3A, FAM/TAMRA ssDNA deamination fluorescence | 330,000 compounds, 0.41% hits;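 active means at least 40% inhibition at 20 µM here, with at most 30% in a related deaminase screen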;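 further: plate controls were A3A with DMSO for no effect and wells lacking A3A enzyme for full effect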
Target sequence (P31941 whole entry, looked up): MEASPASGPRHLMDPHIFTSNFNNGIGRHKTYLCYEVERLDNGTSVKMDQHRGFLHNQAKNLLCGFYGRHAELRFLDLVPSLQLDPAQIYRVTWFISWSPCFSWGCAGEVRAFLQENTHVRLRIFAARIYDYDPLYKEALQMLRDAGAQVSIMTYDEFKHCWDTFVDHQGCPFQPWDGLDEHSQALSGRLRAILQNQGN
APOBEC3G inh: blocks human APOBEC3G single-stranded DNA deamination; Q9HC16; recombinant A3G, ssDNA deamination FAM/TAMRA fluorescence; inhibition, % at 20 µM; 330,000 compounds, 0.28% hits; AID 493012;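 active means inhibition of at least 40% at 20 µM, with no more than 30% in the related APOBEC3A deaminase screen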;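 further: plate controls were DMSO wells with A3G for no effect and wells lacking A3G enzyme for full effect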
VLA-4 inh: inhibition in a human VLA-4 binding assay | P13612 | VLA-4 expressing cells, ligand binding flow cytometry | inhibition, % (about 7 µM as worked out from the volumes in the protocol) | 330,000 compounds, 0.2% hits | AID 2557; in the data active means inhibition above about 50%
CendR NRP1 mod: modulators of CendR peptide binding to human neuropilin-1; O14786; FAM-RPARPAR peptide binding to NRP-1, fluorescence polarization; inhibition, % at 25 µM; 360,000 compounds, 0.85% hits; AID 602438;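 active means inhibition or corrected inhibition above about 18%, plus a signal ratio from 0.5 to 1.5, limit read from the data, passing the limit was not always enough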
Starred values were filed as active, the others as inactive; . = no result shown. A selection: hits, their analogues and other compounds. The true share with any hit is near 1.8%.

SMILES | beta cell repl | A3A deaminase | APOBEC3G inh | VLA-4 inh | CendR NRP1 mod
Cc1cc(OCC(=O)Nc2cnn(CCCC(=O)O)c2)ccc1Cl | -1 | -1 | -2 | -14 | -2
CC(C)C[C@@H](CNCC(=O)[C@H](C)NC(=O)c1[nH]cnc1C(=O)N[C@H](CN)CC(C)C)NC(=O)c1nc[nH]c1C(=O)N[C@@H](C)C(=O)O | . | . | . | . | 0
NC(=O)c1ccc2c(=O)c(O)c(-c3cc(Cl)c(N)c(Cl)c3)[nH]c2c1 | -1 | -2 | -2 | 6 | -8
CCOC(=O)Cc1c(C)c2c(C)[nH]nc2oc1=O | -3 | -3 | -5 | -2 | 43*
C[C@@H]1CN([C@@H](C)CO)C(=O)Cc2cc(NS(=O)(=O)c3ccccc3)ccc2O[C@H]1CN(C)S(C)(=O)=O | 6 | -2 | -6 | -1 | 21*
O=C(Cc1ccccc1)NC(NCCc1ccccc1)C(Cl)(Cl)Cl (centres undefined) | -5 | -3 | -3 | -1 | 22*
COc1cc(NCCCNC(C)C)c2nccc(C)c2c1 | . | . | . | . | 26*
CC(C)c1ccccc1NC(=O)c1cnccn1 | 4 | 5 | -1 | -6 | 59*
CC1(C)C(CC(=O)O)CC1C(=O)O (centres undefined) | . | . | . | . | 24*
Nc1ncnc2c1ncn2C1OC(CO)C2OC21 (centres undefined) | . | . | . | . | 24*
Cc1noc(C)c1C(=O)Nc1sc2c(c1C(N)=O)CCCCC2 | -1 | 8 | -1 | 16 | 3
O=C(c1ccc(Br)cc1)N1CCN(c2ccccn2)CC1 | . | . | . | . | 21
COC(=O)c1sccc1NC(=O)Nc1ccccc1F | -2 | -1 | -5 | -1 | -4
CCN(c1ccccc1)S(=O)(=O)c1ccc(C(=O)N(CCCN(C)C)c2nc3cc4c(cc3s2)OCO4)cc1 | -7 | -4 | 24 | 5 | 22*
NS(=O)(=O)c1cc(C(=O)OCC(=O)Nc2ccc3c(c2)OCO3)ccc1Cl | -4 | 1 | -6 | 3 | 14
Oc1cccc(C(O)CNCc2ccc(-c3ccccc3)cc2)c1 (centres undefined) | -5 | -1 | -3 | -10 | 28*
c1ccc(Cc2c(C3CCCCC3)nc3c4ccccc4ccn23)cc1 | . | . | . | . | -34
COc1ccc(-c2csc(N(CCCN(C)C)C(=O)c3ccccc3C)n2)cc1 | -5 | -5 | 31 | 3 | -10
Cc1ccc(S(=O)(=O)Oc2ccccc2[N+](=O)[O-])cc1 | . | . | . | . | 20*
COc1cc2cccc(OC)c(=O)c2c(O)c1OC | -2 | 7 | 6 | 0 | -7
O=C1C(c2ccccc2)=[N+]([O-])c2ccccc21 | -9 | -1 | -6 | 18 | 30*
Cc1cccc(C)c1NC(=O)C(c1ccncc1)n1c(=O)c(-c2ccco2)nc2ccccc21 (centres undefined) | . | . | . | . | -5
O=C(CSc1nc2ccccc2c(=O)n1-c1ccc(F)cc1F)Nc1ccc2c(c1)CCC2 | -3 | -1 | -6 | 12 | 22*
CC(C)C(=O)N1CCC2(CC1)Oc1ccc(F)cc1C(=O)C21CC(c2ccc(Cl)cc2)=NO1 (centres undefined) | -8 | -3 | -13 | -6 | 25*
CC(NC(=O)CN1CCN(CC(=O)Nc2ccccc2Cl)CC1)c1ccc(Br)cc1 (centres undefined) | -2 | -4 | -8 | -3 | -2
SMILES | beta cell repl | A3A deaminase | APOBEC3G inh | VLA-4 inh | CendR NRP1 mod
CCOc1ccc(C(C)C)cc1S(=O)(=O)N1CCN(C(=O)c2ccco2)CC1 | -3 | 2 | -1 | 4 | 6
CC(C)[C@@H](COc1ccccc1)N1CCN(Cc2ccccc2)CCC1=O | -7 | 2 | -3 | 2 | 12
Cc1cccc(C)c1C(O)c1ncc(-c2ccccc2C(F)(F)F)[nH]1 (centres undefined) | . | . | . | . | 4
Cc1ccnc(NC(=O)CCC(=O)N(CC(=O)NC2CCCCC2)Cc2ccccc2)c1 | 3 | -1 | -3 | 7 | 31*
CC1CN(c2cnn(C(C)C)c(=O)c2Cl)CC(C)O1 (centres undefined) | 1 | 1 | 0 | 1 | 3
O=C(O)C1CCN(C(=O)CSc2nc3ccccc3c(=O)n2-c2ccc(Cl)cc2)CC1 | 0 | -2 | -1 | 6 | -3
Cc1cc(C)n2c(SCC(=O)Nc3ccccc3C#N)nnc2n1 | -4 | -2 | -2 | 0 | -12
COCCN1C=C(C(=O)OC)C(c2ccccc2Cl)C(C(=O)OC)=C1 | -3 | -5 | -4 | 5 | 22*
CC(C)c1ccc(NC2CCCN(C(=O)c3cscn3)C2)cc1 (centres undefined) | -2 | 1 | -1 | 19 | 21*
